# Measured values taken from PubChem BioAssay (NCI).
# About 79,000 compounds went through this panel and 15% of them were active in at least one assay; those are over-represented in the sample as a whole. A number with no mark means an inactive call. The source made the active and inactive calls. Rule as the data show it: active = growth inhibition above about 70%; inactive = the rest.
# What was measured:
# [1] = NCI Yeast Anticancer Drug Screen. Data for the rad50 strain (AID 155);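 also: 0% = growth of vehicle-only cultures of the same strain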; settings: S. cerevisiae rad50 strain growth inhibition, stronger effect = higher value
# How it was run: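 Compounds were tested on a yeast strain with an engineered DNA damage repair alteration; the reported value is growth inhibition normalised to vehicle treatment.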
# [2] = NCI Yeast Anticancer Drug Screen. Data for the mec2-1 strain (AID 157); settings: S. cerevisiae mec2-1 strain, stronger effect = higher value
# How it was run: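 Test agents were screened against the mec2-1 yeast strain, with defined DNA repair or cell cycle alteration. Growth was scored as inhibition against vehicle-only controls.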
# [3] = NCI Yeast Anticancer Drug Screen. Data for the sgs1 mgt1 strain (AID 161);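 also: 0% = growth of cultures given vehicle only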; settings: S. cerevisiae sgs1 mgt1 strain, stronger effect = higher value
# How it was run: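 Mutant yeast exposed to compound; growth scored against vehicle-only wells.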
# [4] = NCI Yeast Anticancer Drug Screen. Data for the cln2 rad14 strain (AID 165);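 also: 0% = growth equal to vehicle treated cultures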; settings: S. cerevisiae cln2 rad14 strain, stronger effect = higher value
# How it was run: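 Growth of compound-exposed yeast (cln2 rad14 genotype) measured and expressed as inhibition relative to vehicle.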
# [5] = NCI Yeast Anticancer Drug Screen. Data for the bub3 strain (AID 167); settings: S. cerevisiae bub3 mutant strain, stronger effect = higher value
# How it was run: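 Growth of a checkpoint-deficient yeast mutant is measured after compound exposure. Values represent inhibition relative to vehicle.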
# [6] = NCI Yeast Anticancer Drug Screen. Data for the mlh1 rad18 strain (AID 175); settings: S. cerevisiae mlh1 rad18 strain growth inhibition, stronger effect = higher value
# How it was run: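 In this whole-cell yeast screen, a strain with altered DNA damage repair is challenged with compound, and its growth is measured against matched vehicle-treated controls.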
# [7] = at 5.0 µM (retest, dose inferred, filed as 0.5)
# [8] = at 50.0 µM (retest, dose inferred, filed as 5.0)
Compound,"growth inhibition [1, 7]","growth inhibition [1, 8]",growth inhibition ([1]; at 50.0 µM),"growth inhibition [2, 7] [%]","growth inhibition [2, 8]",growth inhibition ([2]; at 50.0 µM),"growth inhibition [3, 7]","growth inhibition [3, 8]",growth inhibition ([3]; at 50.0 µM),"growth inhibition [4, 7] [%]","growth inhibition [4, 8]",growth inhibition ([4]; at 50.0 µM),"growth inhibition [5, 7] [%]","growth inhibition [5, 8]",growth inhibition ([5]; at 50.0 µM),"growth inhibition [6, 7] [%]","growth inhibition [6, 8]",growth inhibition ([6]; at 50.0 µM)
O=[N+]([O-])c1ccc(NC(=S)N/N=C(\c2ccccc2)c2ccccn2)cc1,8%,73% (active),63.1%,-32,79% (active),66.2%,-19%,87% (active),79.5% (active),19,75% (active),72.1% (active),-5,82% (active),80.8% (active),11,89% (active),79.8% (active)
CC1(C)CC(=O)C(c2ccccc2[N+](=O)[O-])=C(O)C1,4%,6%,99.6% (active),11,20%,99.3% (active),4%,8%,69.6%,5,24%,90.3% (active),-6,-1%,98.3% (active),-2,7%,99.2% (active)
CC(=O)OC1CCCCCCCCCCC12OCCO2 (stereo not given),23%,96% (active),30%,5,98% (active),63%,20%,99% (active),73.5% (active),1,96% (active),63.6%,1,96% (active),83% (active),10,96% (active),92% (active)
CC(c1ccc2cccc(F)c2c1)c1ccccc1C(=O)O (stereo not given),3%,99% (active),99% (active),6,98% (active),96% (active),-1%,96% (active),98.2% (active),1,98% (active),97.5% (active),0,97% (active),93.9% (active),5,99% (active),98.2% (active)
NCc1cccc(O)c1O,27%,61%,73.7% (active),22,41%,81.1% (active),14%,51%,41.5%,15,46%,24.7%,20,72% (active),53.6%,28,44%,24.9%
Cc1ccc(-n2cc(-c3ccc(Cl)cc3)c3c(NN)ncnc32)cc1,-20%,30%,85.7% (active),-11,65%,87.6% (active),-8%,61%,87.5% (active),-20,37%,90.3% (active),-19,53%,87.7% (active),-14,65%,76.6% (active)
Cc1ccccc1C1c2c(C)cccc2C(=O)CC1CC(=O)O (stereo not given),4%,60%,58%,1,72% (active),81.5% (active),-1%,75% (active),82.3% (active),-41,70% (active),13.3%,6,67%,70% (active),8,83% (active),81.6% (active)
O=C1OC2(CCN(Cc3ccccc3)CC2)C(=O)N1c1cccc(Cl)c1,-1%,35%,79.5% (active),-8,22%,18.5%,28%,58%,76.5% (active),60,52%,40.8%,14,81% (active),52.8%,3,37%,62.5%
CCc1nc(N)nc(N)c1-c1ccc(NCCCCCCCCCCCCN)c([N+](=O)[O-])c1,-18%,99% (active),94.2% (active),-11,99% (active),99.2% (active),-1%,99% (active),40.4%,-24,98% (active),87% (active),-5,99% (active),98.5% (active),-19,99% (active),98.7% (active)
CCC[CH2][Sn]([CH2]CCC)([O]C(=O)c1cccc(F)c1F)[O]C(=O)c1cccc(F)c1F,73% (active),73% (active),86.6% (active),62,62%,88% (active),78% (active),78% (active),86.5% (active),55,55%,88.7% (active),62,62%,87.9% (active),67,67%,86.4% (active)
